Data: PubChem BioAssay
Activity calls are given as the source filed them.

Experiments:
Albumin (Bos taurus) = Albumin (Bos taurus) (UniProt P02769); experiment: compounds binding labelled BSA control protein – biochemical, small-molecule microarray, Alexa647 label, 635/667 nm fluorescence, artefact control for SMM control protein annotation, profiling panel (AID 1118); settings: BSA-A647 binding, fluorescence 635 nm, higher = more signal;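 note: score merges 667 nm emission intensity and signal-to-noise per printed compound spot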
Sequence of Albumin (Bos taurus) (P02769 whole entry, looked up): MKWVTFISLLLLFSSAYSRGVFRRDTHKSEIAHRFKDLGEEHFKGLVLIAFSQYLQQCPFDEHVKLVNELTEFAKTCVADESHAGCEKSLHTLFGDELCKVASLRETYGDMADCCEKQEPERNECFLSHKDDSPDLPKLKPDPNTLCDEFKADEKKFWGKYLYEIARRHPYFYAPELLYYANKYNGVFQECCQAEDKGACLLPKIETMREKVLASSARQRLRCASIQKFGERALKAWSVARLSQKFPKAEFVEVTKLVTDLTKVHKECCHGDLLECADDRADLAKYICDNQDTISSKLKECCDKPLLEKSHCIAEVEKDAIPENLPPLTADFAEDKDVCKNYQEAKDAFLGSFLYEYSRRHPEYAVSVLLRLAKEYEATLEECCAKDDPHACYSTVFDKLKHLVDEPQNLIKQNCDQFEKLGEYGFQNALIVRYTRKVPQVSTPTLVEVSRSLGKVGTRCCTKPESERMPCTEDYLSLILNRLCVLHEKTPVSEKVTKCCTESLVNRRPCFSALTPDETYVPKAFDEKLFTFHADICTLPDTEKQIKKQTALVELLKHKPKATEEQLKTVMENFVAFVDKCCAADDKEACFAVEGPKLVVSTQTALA

[1] = probe aXIP binding to arrayed compounds – biochemical, NeuroSMM set, 635/667 nm fluorescence, primary screen (AID 1119); settings: small-molecule microarray, higher = more signal, called active from +8 up or from −8 down;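 note: probe is the protein aXip251-270 applied at 1 µg/mL to compound-printed slides; binding of probe to printed compounds measured as 667 nm fluorescence plus signal to noise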
[2] = probe aNOTCH3 binding on compound microarray – biochemical, small-molecule microarray, 635/667 nm fluorescence, primary screen (AID 1120); settings: higher = more signal;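 note: probe is a biotin-tagged antibody raised against NOTCH3 rather than NOTCH3 protein; score merges spot fluorescence near 667 nm with spot signal to noise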
[3] = probe aNOTCH2 binding on compound microarray – biochemical, small-molecule microarray, 635/667 nm fluorescence, primary screen (AID 1121); settings: higher = more signal;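 note: score merges feature fluorescence read at 667 nm with its signal to noise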
[4] = target: Carbonic anhydrase 2 (Homo sapiens) (UniProt P00918); experiment: compounds binding carbonic anhydrase 2 – biochemical, small-molecule microarray, Alexa647-labelled CAII, profiling panel (AID 1122); settings: CAII-A647 binding fluorescence, higher = more signal
[5] = COS7 lysate on small-molecule microarray, probe aHis, 635 nm (AID 1123); settings: COS7 cell lysate, fluorescence, higher = more signal;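 note: z-score combines 667nm fluorescence intensity with signal-to-noise per printed compound spot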
[6] = probe aLAP1 signal on lysate-treated microarray – cell lysate, small-molecule microarray, COS7 lysate, primary screen (AID 1124); settings: probe aLAP1, fluorescence, higher = more signal;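 note: lysate comes from COS7 cells expressing LAP1 and is applied at 0.3 µg/mL; score merges spot fluorescence near 667 nm with signal-to-noise over triplicate slides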
Sam68 (KHDRBS1) = experiment: compounds binding KHDRBS1 protein – biochemical, small-molecule microarray, 635 nm fluorescence, primary screen (AID 1125); settings: higher = more signal;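 note: score merges 667 nm channel intensity with signal to noise over triplicate slides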
[7] = system: Chordin-like protein 2 (CHRDL2); experiment: compounds binding chordin-like 2 – biochemical, small-molecule microarray, 635 nm fluorescence, primary screen (AID 1126); settings: fluorescence 635 nm, higher = more signal;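 note: printed compound slides probed with Chrdl2 protein at 4 µg/mL for 1 h at 4 C; score merges 667 nm emission intensity with signal to noise over three replicate slides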
[8] = target: Concanavalin-A (Canavalia ensiformis) (UniProt P02866); experiment: compounds binding concanavalin A lectin – biochemical, small-molecule microarray, Alexa647 label, 635 nm, artefact control for SMM control protein annotation, primary screen (AID 1127); settings: ConA-A647 binding fluorescence, higher = more signal;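 note: z combines 667 nm emission intensity with signal-to-noise across three replicate slides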
Sequence of Concanavalin-A (Canavalia ensiformis) (P02866 whole entry, looked up): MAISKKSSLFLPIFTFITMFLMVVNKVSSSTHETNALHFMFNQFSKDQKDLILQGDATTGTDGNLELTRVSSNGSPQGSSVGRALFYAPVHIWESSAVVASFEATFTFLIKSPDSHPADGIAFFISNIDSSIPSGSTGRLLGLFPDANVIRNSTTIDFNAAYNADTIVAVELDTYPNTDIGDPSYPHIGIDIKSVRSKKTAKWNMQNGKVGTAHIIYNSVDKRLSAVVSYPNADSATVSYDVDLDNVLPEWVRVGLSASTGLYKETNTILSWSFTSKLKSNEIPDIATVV

[9] = compounds binding Alexa647 anti-His antibody – biochemical, small-molecule microarray, 635 nm fluorescence, artefact control for SMM control protein annotation, primary screen (AID 1128); settings: higher = more signal;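 note: score merges feature fluorescence with signal-to-noise for each printed compound spot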
[10] = system: Human papillomavirus type 1a E7 protein (residues 1-88); experiment: HPV1a E7 small-molecule binders, primary screen, biochemical, small-molecule microarray, residues 1-88, 635 nm (AID 1129); settings: small-molecule microarray binding, fluorescence 635 nm; higher = more signal
[11] = target: Focal adhesion kinase 1 (Homo sapiens) (UniProt Q05397); experiment: PTK2 protein binding on printed compound slides – biochemical, small-molecule microarray, 635/667 nm fluorescence, BSA, DTT, primary screen (AID 1130); settings: 635 nm fluorescence, higher = more signal;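 note: composite of spot emission at 667 nm and signal to noise over triplicate slides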
Sequence of Focal adhesion kinase 1 (Homo sapiens) (Q05397 whole entry, looked up): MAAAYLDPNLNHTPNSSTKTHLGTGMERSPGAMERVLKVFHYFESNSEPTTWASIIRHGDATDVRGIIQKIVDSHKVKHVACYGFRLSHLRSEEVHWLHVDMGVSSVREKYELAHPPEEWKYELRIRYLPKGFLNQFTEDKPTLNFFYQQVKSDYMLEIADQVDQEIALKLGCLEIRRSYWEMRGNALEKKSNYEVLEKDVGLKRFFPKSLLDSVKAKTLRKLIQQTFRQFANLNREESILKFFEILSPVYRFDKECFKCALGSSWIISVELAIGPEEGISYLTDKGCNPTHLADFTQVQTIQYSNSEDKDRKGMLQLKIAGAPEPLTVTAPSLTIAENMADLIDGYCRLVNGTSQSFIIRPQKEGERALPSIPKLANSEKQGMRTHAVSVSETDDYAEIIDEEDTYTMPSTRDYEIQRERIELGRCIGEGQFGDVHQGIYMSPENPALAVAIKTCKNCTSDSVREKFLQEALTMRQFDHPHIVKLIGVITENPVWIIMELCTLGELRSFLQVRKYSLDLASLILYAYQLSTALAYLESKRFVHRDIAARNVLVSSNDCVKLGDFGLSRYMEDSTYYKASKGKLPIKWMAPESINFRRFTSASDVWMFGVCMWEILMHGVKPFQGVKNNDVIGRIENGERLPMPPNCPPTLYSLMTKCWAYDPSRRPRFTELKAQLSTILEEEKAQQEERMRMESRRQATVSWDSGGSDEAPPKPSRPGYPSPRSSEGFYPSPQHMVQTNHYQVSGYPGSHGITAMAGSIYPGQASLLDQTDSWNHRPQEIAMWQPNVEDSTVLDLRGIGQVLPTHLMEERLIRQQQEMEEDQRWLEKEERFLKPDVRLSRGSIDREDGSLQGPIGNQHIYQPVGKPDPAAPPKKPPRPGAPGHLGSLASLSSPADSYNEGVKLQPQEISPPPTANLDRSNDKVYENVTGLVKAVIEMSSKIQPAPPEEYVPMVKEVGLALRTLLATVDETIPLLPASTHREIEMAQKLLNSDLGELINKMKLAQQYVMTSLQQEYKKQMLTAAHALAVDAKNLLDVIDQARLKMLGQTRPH

[12] = system: Fibrinogen (Alexa647-labelled); experiment: Alexa647-fibrinogen binding to printed small molecules – biochemical, small-molecule microarray, 635/667 nm fluorescence, artefact control for SMM control-protein annotation, profiling panel (AID 1131); settings: fibrinogen-A647 binding fluorescence, higher = more signal;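 note: z-score merges 667 nm fluorescence with per-spot signal-to-noise over triplicate slides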
[13] = target: Follistatin (Homo sapiens) (UniProt P19883); experiment: FST protein binding to printed compounds – biochemical, small-molecule microarray, 635/667 nm fluorescence, primary screen (AID 1132); settings: 635 nm fluorescence, higher = more signal
Sequence of Follistatin (Homo sapiens) (P19883 whole entry, looked up): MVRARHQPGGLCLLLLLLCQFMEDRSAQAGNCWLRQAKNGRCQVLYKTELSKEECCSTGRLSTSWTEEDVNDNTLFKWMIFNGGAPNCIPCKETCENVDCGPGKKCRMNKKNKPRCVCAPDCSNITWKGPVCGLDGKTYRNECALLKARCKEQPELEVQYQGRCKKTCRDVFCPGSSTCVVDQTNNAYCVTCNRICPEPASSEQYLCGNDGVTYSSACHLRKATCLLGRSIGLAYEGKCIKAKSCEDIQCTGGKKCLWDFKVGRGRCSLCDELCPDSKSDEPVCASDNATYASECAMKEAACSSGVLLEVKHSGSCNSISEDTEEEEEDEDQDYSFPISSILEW

[14] = target: Fibroblast growth factor 2 (Homo sapiens) (UniProt P09038); experiment: basic fibroblast growth factor binding to printed compounds – biochemical, small-molecule microarray, 635/667 nm fluorescence, primary screen (AID 1133); settings: FGF2, fluorescence 635/667, higher = more signal
Sequence of Fibroblast growth factor 2 (Homo sapiens) (P09038 whole entry, looked up): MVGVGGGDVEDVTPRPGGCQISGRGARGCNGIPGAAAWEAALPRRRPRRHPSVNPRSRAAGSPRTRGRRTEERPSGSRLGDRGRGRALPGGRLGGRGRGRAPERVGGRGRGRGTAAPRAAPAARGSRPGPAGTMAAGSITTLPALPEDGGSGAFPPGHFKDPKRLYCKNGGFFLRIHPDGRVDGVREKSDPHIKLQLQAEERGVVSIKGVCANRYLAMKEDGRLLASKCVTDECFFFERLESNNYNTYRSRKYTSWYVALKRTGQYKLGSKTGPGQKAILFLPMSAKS

[15] = JC-1 mitochondrial potential readout, lung cancer cells – cell-based, A549, JC-1 fluorescence, basal, 24 h, 100 nL, profiling panel (AID 1138); settings: higher = more signal;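 note: A549 lung adenocarcinoma cells under basal conditions with no added stimulus; test concentration not given here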
Lefty1 = Lefty1 protein binding to printed compounds – biochemical, small-molecule microarray, 635/667 nm fluorescence, primary screen (AID 1139); settings: fluorescence 635/667, higher = more signal
[16] = system: wheat germ agglutinin (Triticum aestivum), Alexa647-labelled; experiment: Alexa647-WGA lectin binding to printed small molecules – biochemical, small-molecule microarray, 635/667 nm fluorescence, artefact control for SMM control-protein annotation, profiling panel (AID 1140); settings: WGA-A647 binding, 635 nm fluorescence, higher = more signal;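 note: score merges 667 nm feature emission with signal to noise over triplicate slides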
[17] = target: Luciferin 4-monooxygenase (Photinus pyralis) (UniProt P08659); experiment: inhibition of purified Photinus pyralis luciferase – biochemical, luminescence, purified enzyme, 2006 set, primary screen (AID 1141); settings: purified firefly luciferase, SteadyGlo luminescence, 30 min; higher = more signal, called active from +8 up or from −8 down;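 note: cell-free assay with purified firefly luciferase at 100 ng per well in PBS; test concentration not given here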
Sequence of Luciferin 4-monooxygenase (Photinus pyralis) (P08659 whole entry, looked up): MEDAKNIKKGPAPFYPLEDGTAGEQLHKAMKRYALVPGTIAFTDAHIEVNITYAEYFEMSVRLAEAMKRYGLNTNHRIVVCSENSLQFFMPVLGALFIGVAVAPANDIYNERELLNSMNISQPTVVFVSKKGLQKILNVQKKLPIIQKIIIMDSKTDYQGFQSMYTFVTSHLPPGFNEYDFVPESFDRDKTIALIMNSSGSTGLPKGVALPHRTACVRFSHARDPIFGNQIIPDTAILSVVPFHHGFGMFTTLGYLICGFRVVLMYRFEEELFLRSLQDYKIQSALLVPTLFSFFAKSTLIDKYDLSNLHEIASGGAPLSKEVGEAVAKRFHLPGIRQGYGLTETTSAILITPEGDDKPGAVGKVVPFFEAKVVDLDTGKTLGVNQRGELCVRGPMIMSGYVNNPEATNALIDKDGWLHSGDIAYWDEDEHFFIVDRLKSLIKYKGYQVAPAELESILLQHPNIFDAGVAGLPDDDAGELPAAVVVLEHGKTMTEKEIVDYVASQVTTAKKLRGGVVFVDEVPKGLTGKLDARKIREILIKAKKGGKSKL

Structure (SMILES)	composite z-score (Albumin (Bos taurus))	composite Z-score [1]	composite z-score [2]	composite z-score [3]	composite z-score [4]	composite z-score [5]	composite z-score [6]	composite z-score (Sam68 (KHDRBS1))	composite z-score [7]	composite z-score [8]	composite z-score [9]	composite z-score [10]	composite z-score [11]	composite z-score [12]	composite z-score [13]	composite z-score [14]	z-score [15]	composite z-score (Lefty1)	composite z-score [16]	z-score [17]
CS(=O)(=O)CCOC(=O)C1=CC(CCCO)=CC(C2CC2)N(Cc2sc3ccccc3c2Cl)C=C1C(=O)OCCS(C)(=O)=O (stereo not given)	1.01	-0.0349 (inactive)	0.398	0.0706	0.666	2.34	0.549	1.07	-0.225	0.648	2.14	1.04	0.435	0.753	1.3	0.897	0.995	1.23	1.03	-1.14 (inactive)
CN1C(=O)C2C=CC(C(O)c3ccc([N+](=O)[O-])cc3)N(Nc3ccccc3)C2C1=O (stereo not given)	1.06	-1.05 (inactive)	0.315	-0.0305	0.652	1.94	0.701	1.31	0.196	1.15	0.358	1.23	0.36	0.999	1.26	0.531	-0.387	0.0022	1.04	-0.53 (inactive)
Cc1ccc(S[C@]2(C(=O)NC(C)C)CC(=O)N(Cc3ccccc3)[C@@H]2c2ccc(CO)cc2I)cc1	-0.437	-0.0142 (inactive)	-0.229	-0.227	0.784	1.79	0.532	0.636	-2.55	-0.639	-1.01	-0.781	-0.0673	-0.771	-1.35	-0.409	1.32	-1.64	-1.09	-0.629 (inactive)
COc1ccc(CCNC(=O)[C@@H]2c3ccccc3C(=O)N(C(C)C)[C@H]2c2ccc(CO)cc2)cc1	-1.09	1.13 (inactive)	-0.209	-0.132	0.722	1.42	-0.362	-0.139	-1.87	-0.574	-1.32	-0.878	-0.736	-1.3	-1.27	-0.934	2.71	-2.21	-1.74	-0.897 (inactive)
O=C(NCCN1CCOCC1)[C@@H]1c2ccccc2C(=O)N(CC23CC4CC(CC(C4)C2)C3)[C@H]1c1ccc(CO)cc1	0.974	0.864 (inactive)	0.216	0.0129	0.642	2.17	0.522	1.3	0.0884	1.14	2.06	1.25	0.211	0.962	0.99	0.424	1.26	0.357	1.17	0.733 (inactive)
COCCOC(=O)N1C(=O)[C@@]2(c3ccccc31)[C@H](C(=O)Nc1nc3ccccc3s1)[C@H]1C(=O)O[C@H](c3ccccc3)[C@H](c3ccccc3)N1[C@@H]2c1ccccc1OCCO	0.0171	0.0308 (inactive)	0.291	-0.0684	0.526	1.54	1.63	1.3	0.145	1.08	1.55	1.19	-0.0016	0.941	1.17	0.676	-2.3	0.42	1.19	-0.653 (inactive)
CN(C)CCCCNC(=O)[C@H]1C[C@H]2C(=O)N[C@@H](CCCCN(C)C)C(=O)N2[C@H]1c1ccc(O)cc1	-0.155	0.151 (inactive)	-0.0918	-0.0262	0.518	-0.28	0.224	-0.093	1.15	0.224	1.01	-0.102	0.129	-0.803	1.19	0.988	-0.0458	0.754	0.0466	0.47 (inactive)
CN1C(=O)C2CC=C(C3=CCO[C@@H]3[C@H]3CCCN3S(=O)(=O)c3ccccc3[N+](=O)[O-])CC2C1=O (stereo not given in full)	0.811	0.0129 (inactive)	-0.0647	-0.106	-0.0199	0.205	-0.065	-0.7	-0.537	-0.65	-0.354	-0.342	-0.244	0.533	0.0289	0.159	0.0911	-0.106	-0.0718	0.294 (inactive)
C=CCNC(=O)[C@@H]1[C@H]2C(=O)O[C@H](c3ccccc3)[C@H](c3ccccc3)N2[C@H](c2ccc(O)cc2)[C@@]12C(=O)Nc1ccc(C#CC3=CCCCC3)cc12	0.543	0.986 (inactive)	1.22	-0.0857	0.676	1.69	1.24	1.32	0.334	1.04	0.844	1.18	0.721	0.668	1.24	0.494	0.22	1.43	1.06	-0.806 (inactive)
COCCOC(=O)N1C(=O)[C@@]2(c3cc(C#CCCO)ccc31)[C@H](c1ccc(O)cc1)N1[C@H](c3ccccc3)[C@H](c3ccccc3)OC(=O)[C@H]1[C@@H]2C(=O)NC[C@H](O)c1ccccc1	0.417	0.406 (inactive)	-0.0105	-0.0858	0.529	1.89	1.08	1.29	0.181	0.613	2.05	1.2	0.553	0.0868	1.17	0.767	-0.703	0.958	-0.333	-1.52 (inactive)
Cc1ccc(S[C@]2(C(=O)NCC(C)C)CC(=O)N(C(C)C)[C@@H]2c2ccc(CO)cc2I)cc1	-0.0268	0.849 (inactive)	-0.019	-0.057	0.56	1.07	0.801	-0.236	-0.802	-1.16	-1.38	-0.807	-0.0038	-0.942	-0.888	0.101	-0.294	-1.16	-0.353	-0.965 (inactive)
